Shown is part of a subset that was picked to be rich in the strongest signals.
Columns and labels:
Assay in all cases: glycan array binding signal (z-score within array); higher = stronger binding
Conditions in all cases: glycan notation: IUPAC condensed, linker removed
[1] = molecular target: Gal(b1-4)GlcNAc(b1-3)[GlcNAc(b1-6)]Gal(b1-4)GlcNAc
Method in brief: (§1)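 From the Consortium for Functional Glycomics database, 3228 arrays were curated, keeping only those whose protein sequence was available. Binding is given as a within-array Z-score averaged across arrays sharing a protein sequence and across linkers. Negative Z-scores can be read as non-binding.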

Gal(b1-6)Gal = molecular target: Gal(b1-6)Gal
Method in brief: as §1

Gal3S6S(b1-4)GlcNAc = molecular target: Gal3S6S(b1-4)GlcNAc
Method in brief: as §1

Gal6S(b1-4)GlcNAc = molecular target: Gal6S(b1-4)GlcNAc
Method in brief: as §1

[2] = molecular target: GalNAc(b1-4)GlcNAc(b1-3)GalNAc(b1-4)GlcNAc
Method in brief: as §1

[3] = molecular target: GalNAc3S(b1-4)[Fuc(a1-3)]GlcNAc
Method in brief: as §1

[4] = molecular target: GlcNAc(a1-3)Gal(b1-4)GlcNAc
Method in brief: as §1

[5] = molecular target: GlcNAc(a1-4)Gal(b1-4)GlcNAc(b1-3)Gal(b1-4)GlcNAc(b1-3)Gal(b1-4)GlcNAc
Method in brief: as §1

[6] = molecular target: GlcNAc(b1-2)[GlcNAc(b1-4)]Man(a1-3)[GlcNAc(b1-2)Man(a1-6)]Man(b1-4)GlcNAc(b1-4)GlcNAc
Method in brief: as §1

[7] = molecular target: GlcNAc(b1-3)Gal(b1-4)GlcNAc(b1-3)Gal(b1-4)GlcNAc(b1-2)[GlcNAc(b1-3)Gal(b1-4)GlcNAc(b1-3)Gal(b1-4)GlcNAc(b1-6)]Man(a1-6)[GlcNAc(b1-3)Gal(b1-4)GlcNAc(b1-3)Gal(b1-4)GlcNAc(b1-2)Man(a1-3)]Man(b1-4)GlcNAc(b1-4)[Fuc(a1-6)]GlcNAc
Method in brief: as §1

[8] = molecular target: GlcNAc(b1-3)Gal(b1-4)GlcNAc(b1-3)Gal(b1-4)GlcNAc(b1-3)Gal(b1-4)GlcNAc(b1-2)[GlcNAc(b1-3)Gal(b1-4)GlcNAc(b1-3)Gal(b1-4)GlcNAc(b1-3)Gal(b1-4)GlcNAc(b1-6)]Man(a1-6)[GlcNAc(b1-3)Gal(b1-4)GlcNAc(b1-3)Gal(b1-4)GlcNAc(b1-3)Gal(b1-4)GlcNAc(b1-2)Man(a1-3)]Man(b1-4)GlcNAc(b1-4)[Fuc(a1-6)]GlcNAc
Method in brief: as §1

GlcNAc(b1-3)Man = molecular target: GlcNAc(b1-3)Man
Method in brief: as §1

[9] = molecular target: GlcNAc(b1-3)[GlcNAc(b1-4)][GlcNAc(b1-6)]GlcNAc
Method in brief: as §1

[10] = molecular target: GlcNAc(b1-4)GlcNAc(b1-4)GlcNAc(b1-4)GlcNAc(b1-4)GlcNAc(b1-4)GlcNAc
Method in brief: as §1

Kdn(a2-3)Gal(b1-4)Glc = molecular target: Kdn(a2-3)Gal(b1-4)Glc
Method in brief: as §1

Kdn(a2-6)Gal(b1-4)GlcNAc = molecular target: Kdn(a2-6)Gal(b1-4)GlcNAc
Method in brief: as §1

[11] = molecular target: Man(a1-3)[Man(a1-6)]Man(a1-6)[Man(a1-2)Man(a1-3)]Man(b1-4)GlcNAc(b1-4)GlcNAc
Method in brief: as §1

[12] = molecular target: Man(a1-3)[Man(a1-6)]Man(a1-6)[Man(a1-3)]Man
Method in brief: as §1

[13] = molecular target: Man(a1-3)[Man(a1-6)]Man(a1-6)[Man(a1-3)]Man(b1-4)GlcNAc(b1-4)GlcNAc
Method in brief: as §1

[14] = molecular target: Man(a1-3)[Man(a1-6)]Man(b1-4)GlcNAc(b1-4)[Fuc(a1-6)]GlcNAc
Method in brief: as §1

Man(a1-6)Man = molecular target: Man(a1-6)Man
Method in brief: as §1

[15] = molecular target: Neu5Ac(a2-3)Gal(b1-3)GlcNAc(b1-2)Man(a1-3)[Neu5Ac(a2-3)Gal(b1-3)GlcNAc(b1-2)Man(a1-6)]Man(b1-4)GlcNAc(b1-4)GlcNAc
Method in brief: as §1

[16] = molecular target: Neu5Ac(a2-3)Gal(b1-3)GlcNAc(b1-6)GalNAc
Method in brief: as §1

[17] = molecular target: Neu5Ac(a2-3)[Neu5Ac(a2-6)]GalNAc
Method in brief: as §1

[18] = molecular target: Neu5Ac(a2-6)Gal(b1-4)GlcNAc(b1-2)Man(a1-3)[Gal(b1-4)GlcNAc(b1-2)Man(a1-6)]Man(b1-4)GlcNAc(b1-4)GlcNAc
Method in brief: as §1

[19] = molecular target: Neu5Ac(a2-6)Gal(b1-4)GlcNAc(b1-2)Man(a1-3)[Man(a1-6)]Man(b1-4)GlcNAc(b1-4)GlcNAc
Method in brief: as §1

[20] = molecular target: Neu5Ac(a2-8)Neu5Ac(a2-3)Gal(b1-4)Glc
Method in brief: as §1

[21] = molecular target: Neu5Ac(a2-8)Neu5Ac(a2-8)Neu5Ac(a2-3)[GalNAc(b1-4)]Gal(b1-4)Glc
Method in brief: as §1

[22] = molecular target: Neu5Gc(a2-3)Gal(b1-3)GlcNAc
Method in brief: as §1

B1: PfulAvr4 (Pseudocercospora fuligena) (protein)
chain: HHHHHHDYKDDDDKTYVQDKTPAFVCPAADIKTTKCLGPKDCLYPSPKTCNGYIQCSPADDSYLTGIIHEMPCPSGLLWNDNKKWCDWPENTTCGLVKSAGATEVDATKQGPTPGKYHG
- glycan array binding signal (z-score) [1]: 1.21
- glycan array binding signal (z-score) (Gal(b1-6)Gal): -0.156
- glycan array binding signal (z-score) (Gal3S6S(b1-4)GlcNAc): 0.034
- glycan array binding signal (z-score) (Gal6S(b1-4)GlcNAc): -0.128
- glycan array binding signal (z-score) [2]: -0.127
- glycan array binding signal (z-score) [3]: -0.134
- glycan array binding signal (z-score) [4]: -0.093
- glycan array binding signal (z-score) [5]: -0.059
- glycan array binding signal (z-score) [6]: -0.053
- glycan array binding signal (z-score) [7]: -0.049
- glycan array binding signal (z-score) [8]: -0.07
- glycan array binding signal (z-score) (GlcNAc(b1-3)Man): 0.804
- glycan array binding signal (z-score) [9]: -0.124
- glycan array binding signal (z-score) [10]: 23.3
- glycan array binding signal (z-score) (Kdn(a2-3)Gal(b1-4)Glc): 0.189
- glycan array binding signal (z-score) (Kdn(a2-6)Gal(b1-4)GlcNAc): 0.004
- glycan array binding signal (z-score) [11]: 0.011
- glycan array binding signal (z-score) [12]: -0.076
- glycan array binding signal (z-score) [13]: -0.097
- glycan array binding signal (z-score) [14]: -0.095
- glycan array binding signal (z-score) (Man(a1-6)Man): -0.118
- glycan array binding signal (z-score) [15]: 1.27
- glycan array binding signal (z-score) [16]: -0.082
- glycan array binding signal (z-score) [17]: -0.131
- glycan array binding signal (z-score) [18]: 3.32
- glycan array binding signal (z-score) [19]: -0.088
- glycan array binding signal (z-score) [20]: -0.074
- glycan array binding signal (z-score) [21]: -0.132
- glycan array binding signal (z-score) [22]: -0.161

— the supplement of paper PMC8728848
